Laboratory results taken from PubChem BioAssay (NCATS).
Inconclusive results are not listed. The source made the active and inactive calls. The call rests on the fitted dose curve; in most records, active means well fitted curve in the direction sought with a large enough effect; inconclusive means small, poorly fitted or top-dose-only effect, or another doubt; inactive means no such curve, though single readings can be large; an effect the other way counts as inactive or inconclusive.

Key:
UISO = test: qHTS assay to identify novel small-molecules to repurpose for Merkel cell carcinoma treatment (AID 1296009); conditions: MCC and control cell lines, CellTiter-Glo viability, 72 h; series mostly up to 46 µM; further: nearly all actives have a fitted effect of over 60% in size
In short: (§1)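 Viability readout: ATP luminescence (CellTiter-Glo) after 72 hr drug exposure at 37 degree celsius. Dose-response format was 8 points for NPC and 11 points for MIPE; data normalized to in-plate controls.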

WaGa = test: as above; conditions: MCC and control cell lines, CellTiter-Glo viability, 72 h; series mostly up to 46 µM
In short: as §1

C33A = test: Primary qHTS to identify gynecologic anti-cancer compounds using libraries of approved drugs and bioactive compounds (AID 1345084); conditions: Gynecologic cancer cell panel viability, ATPlite luminescence, 48 h; series mostly up to 57.5 µM; further: nearly all actives have a fitted effect of over 55% in size
In short: (§2)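 48 h compound exposure at 37 C, 5% CO2; five-point qHTS. ATPlite luminescence readout of cell ATP.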

CASKI = test: as above; conditions: Gynecologic cancer cell panel viability, ATPlite luminescence, 48 h; series mostly up to 57.5 µM
In short: as §2

Es-2 = test: as above; conditions: Gynecologic cancer cell panel viability, ATPlite luminescence, 48 h; series mostly up to 57.5 µM
In short: as §2

HeLa = test: as above; conditions: Gynecologic cancer cell panel viability, ATPlite luminescence, 48 h; series mostly up to 57.5 µM
In short: as §2

Hek293T = test: as above; conditions: Gynecologic cancer cell panel viability, ATPlite luminescence, 48 h, control line for the selectivity index; series mostly up to 57.5 µM
In short: as §2

JEG-3 = test: as above; conditions: Gynecologic cancer cell panel viability, ATPlite luminescence, 48 h; series mostly up to 57.5 µM
In short: as §2

CAOV3 = test: as above; conditions: Gynecologic cancer cell panel viability, ATPlite luminescence, 48 h; series mostly up to 57.5 µM
In short: as §2

Measured: Potency
Potency means the concentration at half of the fitted maximal effect.

C/C(=N/NC(=O)c1ccncc1)C(=O)O
not listed: CAOV3
inactive: all other assays above

CCOCCn1c(C2CCN(CCc3ccc(C(C)(C)C(=O)O)cc3)CC2)nc2ccccc21
not listed: CAOV3
inactive: all other assays above

CCCC(=O)O[C@]1(C(=O)CC)CC[C@H]2[C@@H]3CCC4=CC(=O)CC[C@]4(C)[C@H]3[C@@H](O)C[C@@]21C
not listed: WaGa
inactive: all other assays above

O=C(Nc1ccc(Cl)cc1)Nc1ccc(Cl)c(C(F)(F)F)c1
active: UISO 10.6 µM | WaGa 26.6 µM | C33A 17.8 µM | Es-2 28.2 µM | HeLa 14.1 µM | Hek293T 14.1 µM
inactive: JEG-3

CC(CC1c2ccccc2CCc2ccccc21)CN(C)C (stereo unspecified)
not listed: Hek293T | CAOV3
inactive: all other assays above

CO[C@@H]1[C@@H](OC)[C@H](C)[C@@](O)(CC(=O)O)O[C@H]1[C@H](C)[C@H]1O[C@@]2(CC[C@@](C)([C@H]3CC[C@@](C)([C@@H]4O[C@@H]([C@H]5O[C@](C)(O)[C@H](C)C[C@@H]5C)C[C@@H]4OC4C[C@H](OC)[C@@H](OC)[C@H](C)O4)O3)O2)C[C@H](O)[C@H]1C (stereo partly specified)
active: UISO 0.596 µM | WaGa 0.335 µM | CAOV3 14.1 µM | Es-2 10 µM | Hek293T 2.82 µM | JEG-3 6.31 µM

CCCCCCCCCCCCCCCC[n+]1ccccc1
active: UISO 1.68 µM | WaGa 2.11 µM | C33A 17.8 µM | CASKI 7.94 µM | Es-2 17.8 µM | Hek293T 8.91 µM

COC(=O)c1cc(Cl)ccc1NS(=O)(=O)C(F)(F)F
inactive: UISO | WaGa | CASKI | Hek293T | JEG-3

Cc1cccc(N(C)C(=S)Oc2ccc3c(c2)CCC3)c1
not listed: WaGa
inactive: all other assays above

O=C(OCCN1CCOCC1)c1cccnc1Nc1cccc(C(F)(F)F)c1
not listed: WaGa
inactive: all other assays above

O=[N+]([O-])c1ccc(O)c2ncccc12
inactive: HeLa | JEG-3
active: UISO 7.5 µM | WaGa 7.5 µM | C33A 15.8 µM

CCCCCCCCCCCCCC[N+](C)(C)C
active: UISO 2.37 µM | WaGa 1.33 µM | CASKI 3.16 µM | Es-2 14.1 µM

CCCN(CCC)C(=O)C(CCC(=O)OCCCN1CCN(CCOC(=O)Cc2c(C)n(C(=O)c3ccc(Cl)cc3)c3ccc(OC)cc23)CC1)NC(=O)c1ccccc1 (stereo unspecified)
not listed: WaGa
inactive: all other assays above

CC1CCCCN1CCCOC(=O)c1ccc(OC2CCCCC2)cc1 (stereo unspecified)
not listed: WaGa
inactive: all other assays above

CC1CC(=O)NN=C1c1ccc(NCC(C)(C)NCC(O)COc2cc(Cl)ccc2C#N)cc1 (stereo unspecified)
not listed: C33A
inactive: all other assays above

CN(C)CCOC1=Cc2ccccc2Sc2ccc(Cl)cc21
not listed: WaGa
inactive: all other assays above

CCOC(=O)N1CCC(n2c(=O)[nH]c3cc(Cl)ccc32)CC1
inactive: C33A | CAOV3 | CASKI | Es-2 | HeLa

O=C1Cc2cc(Cl)ccc2N1
not listed: UISO | HeLa | CAOV3
inactive: all other assays above

O=C(O)c1ccccc1Nc1cc(Cl)ccc1C(=O)O
not listed: UISO
inactive: all other assays above
